Assay outcomes from PubChem BioAssay.
Most compounds without a hit are left out; they make up all but 11% or so of the library.
Sm TGR inh = qHTS Assay for the Inhibitors of Schistosoma Mansoni Peroxiredoxins; Potency, µM (titrated, usually from 114 µM), for inactives: at the top dose activity change, negative = inhibition, hits mostly inhibitors; Schistosoma mansoni thioredoxin glutathione reductase (TGR), Q962Y6; purified TGR, DTNB reduction, TNB absorbance 405 nm; hit rate 3% among 360,000; also: % is scaled to controls: 0 for no effect and ±100 for the full control effect; nearly all actives have a fitted effect of over 60% in size
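TGR 20 nM + NADPH 100 uM (dispensed conc.), cpd preinc 15 min RT; start with NADPH (500 uM addition) then DTNB (15 mM addition). Kinetic TNB absorbance, 405 nm filter. Four-parameter Hill fit across titration.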
Pf growth 48h = Primary qHTS for delayed death inhibitors of the malarial parasite plastid, 48 hour incubation. Potency, µM (series often up to 28.7 µM), for the others: top-dose activity change, negative = inhibition, usual class: inhibitors. hit rate 5.9% among 310,000. P. falciparum luciferase growth in erythrocytes, 48 h; also: % is scaled to controls: 0 for no effect and ±100 for the full control effect
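Luciferase-expressing P. falciparum in infected erythrocytes (2% hematocrit, 0.1% parasitemia final) in RPMI 1640/0.5% Albumax were exposed to compound for 48 hours at 37 C, 5% CO2; growth read as luminescence.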
Pf growth 96h = Primary qHTS for delayed death inhibitors of the malarial parasite plastid, 96 hour incubation | P. falciparum luciferase reporter growth, 96 h | Potency, µM (highest dose often 28.7 µM), for inactives: at the highest dose activity change, negative = inhibition, usual class: inhibitors | hit rate 6.9% among 320,000 | AID 504834, 2011; also: % is scaled to controls: 0 for no effect and ±100 for the full control effect
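Cell-based qHTS: luciferase-tagged P. falciparum in erythrocytes (2% hematocrit, 0.05% parasitemia final) incubated with compounds for 96 hours, 37 C, 5% CO2; luciferase detection reagent then added and luminescence measured.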
AMA1 RON2 block = qHTS for Inhibitors of AMA1-RON; Towards Development of Antimalarial Drug Lead: Primary Screen. AID 720542, 2013. hit rate 0.2% among 360,000. Potency, µM (doses to about 58.2 µM), without a hit: at the highest dose activity change, negative = inhibition, most hits filed as inhibitors. AlphaScreen AMA1-biotinylated RON2 peptide binding;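 also: 0% = vehicle wells and -100% = peptide control; nearly all actives have a fitted effect of over 45% in size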
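AMA1 (3D7) with his tag at 25 nM final met compounds first, then biotinylated RON2 peptide at 25 nM; detection used donor plus acceptor beads, 10 µg/mL apiece, read by AlphaScreen after 30 min at room temperature.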
NS1 function inh = qHTS Assay for Inhibitors of Influenza NS1 Protein Function; AID 2326, 2010; hit rate 0.4% among 270,000; Potency, µM (series often up to 46.1 µM), without a hit: at the top dose activity, positive = more growth; calls by dose curve; also: actives are rising curves; nearly all actives have a fitted effect of over 50% in size
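Compounds were scored for reversing the slow growth caused by influenza A NS1 in S. cerevisiae, measured by optical density at 600 nm. Assay medium contained 2% galactose at pH 6.0; NS1-free yeast of the same strain were the positive control.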
* = called active by the depositor; [ ] = another dose, or the depositor's remark. Unless noted, calls follow the shape of the dose curve; as a rule, active = well fitted curve in the direction sought with a large enough effect; inconclusive = small, poorly fitted or top-dose-only effect, or another doubt; inactive = no such curve, though single readings can be large; an effect the other way counts as inactive or inconclusive. Potency is read from the fitted curve at half-maximal effect.

What do the screens show for `COCCNC(=O)c1ccc(CS(=O)(=O)c2ccccc2C)o1`?
Sm TGR inh: 4%; Pf growth 48h: -20%[0.00184 µM]; Pf growth 96h: -15%; AMA1 RON2 block: 16%; NS1 function inh: 2%

Results for CCCCC(=O)Nc1nn(CCC)c2nc3ccccc3cc12 ?
Sm TGR inh: -1%; Pf growth 48h: 12µM*; Pf growth 96h: inconclusive; AMA1 RON2 block: 26%; NS1 function inh: -4%

How did CCc1ccc2nc(SCC(=O)N3CC(=O)Nc4ccccc43)c(C#N)cc2c1 do in these assays?
Sm TGR inh: -15%; Pf growth 48h: -7%; Pf growth 96h: 12µM*; AMA1 RON2 block: -6%; NS1 function inh: 10%

How did COc1ccc(Cn2c(C(=O)O)c(CNCCc3ccco3)c3ccc(OC)cc32)cc1 do in these assays?
Sm TGR inh: 45µM*

Results for CCc1c(C)c(C#N)c2nc3ccccc3n2c1NCCN(C)C ?
Sm TGR inh: inconclusive; Pf growth 48h: 9.3µM*; Pf growth 96h: -11%; AMA1 RON2 block: 9%; NS1 function inh: -56%

How did CN(Cc1ccc(Cl)c(Cl)c1)C(c1cc2ccccc2o1)c1nnnn1C(C)(C)C (centres undefined) do in these assays?
AMA1 RON2 block: -6%

What do the screens show for `CC(=O)c1ccc(NC(=O)c2cc3sccc3n2Cc2ccc(F)cc2)cc1`?
Sm TGR inh: 5%

Results for CCc1ccc(Nc2sc(C(=O)c3ccccc3)c(N)c2S(C)(=O)=O)cc1 ?
Sm TGR inh: -3%

What do the screens show for `COC(=O)C(C)Sc1nnc(Cc2cc(=O)[nH]c(=O)[nH]2)n1-c1cc(C)ccc1C` (centres undefined)?
Sm TGR inh: -3%; Pf growth 96h: 3%; AMA1 RON2 block: 11%; NS1 function inh: 6%

What do the screens show for `COc1cc(Br)cc(C2C3=C(CCCC3=O)N(c3ccc(F)cc3)C3=C2C(=O)CCC3)c1O`?
Sm TGR inh: 3%; Pf growth 48h: 5.2µM*; Pf growth 96h: inconclusive; AMA1 RON2 block: -3%; NS1 function inh: 4%

What do the screens show for `COc1ccc(NC(=O)CNc2cc(C)ccc2C)cc1S(=O)(=O)N1CCOCC1`?
Sm TGR inh: -7%; Pf growth 48h: inconclusive; Pf growth 96h: 15µM*; AMA1 RON2 block: -3%

What do the screens show for `COc1cccc(NC(=O)CN2C(=O)NC3(CCCc4ccccc43)C2=O)c1` (centres undefined)?
Sm TGR inh: 0%; Pf growth 48h: -21%; Pf growth 96h: 4.7µM*; AMA1 RON2 block: 0%

Results for Cc1ccccc1N=C(NO)c1cccnc1 ?
Sm TGR inh: 1%; Pf growth 48h: 23%; Pf growth 96h: 19%; AMA1 RON2 block: 10%; NS1 function inh: 3%

How did CCOc1ccc(CCNC(=O)CN2C(=O)COc3ccc(S(=O)(=O)N4CCCC4)cc32)cc1 do in these assays?
Sm TGR inh: -2%

Results for COc1ccc(N(CC(=O)NCCSCc2ccco2)S(=O)(=O)c2ccccc2)cc1Cl ?
Sm TGR inh: 18µM*; Pf growth 48h: 12µM*; Pf growth 96h: inconclusive; AMA1 RON2 block: -5%; NS1 function inh: 11%

How did CCc1nc2ccc(C(=O)Nc3cccc(OC)c3)cn2c1N(C)CCCc1ccccc1 do in these assays?
AMA1 RON2 block: -8%

Results for NC[C@@H]1O[C@H](O[C@H]2[C@H](O)[C@H](O[C@@H]3O[C@H](CO)[C@@H](O)[C@H](N)[C@@H]3O)[C@@H](N)C[C@H]2N)[C@@H](O)[C@H](O)[C@@H]1O ?
Pf growth 48h: 5%[12.8 µM]; Pf growth 96h: 10%[12.8 µM]

Results for Cc1cc(NC(=O)c2ccc(NC(=O)C(C)Oc3ccccc3)cc2)no1 (centres undefined) ?
Sm TGR inh: -10%; Pf growth 48h: 6.6µM*; AMA1 RON2 block: 0%; NS1 function inh: -2%

Results for Cc1ccc(C(c2c(C)nn(-c3ccccc3)c2N)c2c(C)nn(-c3ccccc3)c2N)cc1 ?
Sm TGR inh: -9%; Pf growth 48h: 10µM*; Pf growth 96h: 13µM*; AMA1 RON2 block: -5%; NS1 function inh: 8%

What do the screens show for `C#CCOCCOCCOCCNc1nc(N2CCN(C(=O)Cn3cc(CCCCN)nn3)CC2)nc(N2CCN(C(=O)[C@H](C)n3cc(CCC(=O)O)nn3)CC2)n1`?
AMA1 RON2 block: 12%

How did Cc1cc(NCc2ccccn2)n2nc(C)c(-c3ccc(Cl)cc3)c2n1 do in these assays?
Sm TGR inh: 5%; Pf growth 48h: 1.7µM*; Pf growth 96h: 2.9µM*; AMA1 RON2 block: 88%; NS1 function inh: -4%

Results for CCOC(=O)NC(=O)/C(C#N)=N\Nc1cccc(Cl)c1 ?
Sm TGR inh: 2%; Pf growth 48h: -2%; Pf growth 96h: inconclusive; AMA1 RON2 block: -6%; NS1 function inh: -54%

What do the screens show for `O=C(O)c1ccc(S(=O)(=O)N2CCC3(CC2)CC(=O)c2ccccc2O3)cc1`?
Sm TGR inh: -23%; Pf growth 48h: -1%; Pf growth 96h: 8%; AMA1 RON2 block: -9%

What do the screens show for `CCN(CC)S(=O)(=O)c1ccc(N2CCOCC2)c(NC(=O)c2c3c(nc4ccccc24)CCC3)c1`?
Sm TGR inh: 5%; Pf growth 48h: 7.4µM*; Pf growth 96h: 4.7µM*; AMA1 RON2 block: -4%; NS1 function inh: 5%

How did CCOc1cccc(NCc2cc3c(C(C)(C)C)nn(-c4ccccc4)c3[nH]c2=O)c1 do in these assays?
Sm TGR inh: -6%; Pf growth 48h: inconclusive; AMA1 RON2 block: -3%; NS1 function inh: 10%

What do the screens show for `CCOC(=O)c1c(-c2ccc(C)o2)csc1NC(=O)CN(C)CC(=O)Nc1ccc(C)cc1`?
Sm TGR inh: inconclusive; Pf growth 96h: inconclusive; AMA1 RON2 block: 65%; NS1 function inh: 4%

Results for COc1ccccc1N(CC(=O)Nc1ccc(Br)cc1F)S(=O)(=O)c1cccs1 ?
Sm TGR inh: 6%; Pf growth 48h: inconclusive; Pf growth 96h: inconclusive; AMA1 RON2 block: -12%

How did CCOc1ccc(/C=N/O)cc1 do in these assays?
Sm TGR inh: 0%; Pf growth 48h: 17%; AMA1 RON2 block: 2%; NS1 function inh: 4%

Results for O=c1c2ccccc2cnn1CCOc1cccc(Br)c1 ?
Sm TGR inh: -12%; Pf growth 48h: inconclusive; Pf growth 96h: 9.3µM*; AMA1 RON2 block: -15%; NS1 function inh: -13%
